The record followed here is PubChem BioAssay (EPA / NIEHS).

For assay [1], the target named is Transcriptional activator Myb (Homo sapiens) (UniProt P10242). Briefly: ATG_Myb_CIS: Attagene CIS-FACTORIAL HepG2 Assay for human Myeloblastosis (Myb) Proto-Oncogene Transcription Factor (AID 2282986). To be noted: HepG2 Attagene CIS-FACTORIAL Myb reporter transcription; actives raise or lower the signal. In a few lines: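 Transiently transfected HepG2 cells, treated 24 h. Reporter mRNA quantified by RT-PCR/capillary electrophoresis; bidirectional fit relative to DMSO.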

Assay [2] deals with Nuclear respiratory factor 1 (Homo sapiens) (UniProt Q16656). Description: ATG_NRF1_CIS: Attagene CIS-FACTORIAL HepG2 Assay for human Nuclear Respiratory Factor 1 (NRF1) Orphan Gene (AID 2282987). Conditions: HepG2 NRF1 cis-element reporter, Attagene multiplex; actives raise or lower the signal. In a few lines: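 Cells (HepG2, transient MRTU transfection) are exposed to compound for 24 h, then RNA isolated and reporter mRNA amplified and fluorescently labelled. Fragments are separated by capillary electrophoresis; signal change is fitted bidirectionally relative to DMSO.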

Assay [3] in a line: ATG_NFI_CIS: Attagene CIS-FACTORIAL HepG2 Assay for human Nuclear Factor I (NFI) (AID 2282989). Conditions: HepG2 cis-regulatory reporter, NFI response element transcription; actives raise or lower the signal. A digest of the protocol: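 Cells: human liver HepG2, transiently transfected with promoter-regulated reporter transcription units. Exposure 24 h. Detection: fluorescent RT-PCR products separated by capillary electrophoresis, normalised to DMSO negative control.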

Assay [4] addresses Myc proto-oncogene protein (Homo sapiens) (UniProt P01106). Briefly: ATG_Myc_CIS: Attagene CIS-FACTORIAL HepG2 Assay for human Myelocytomatosis (Myc) Proto-Oncogene Transcription Factor (AID 2282990). To be noted: HepG2, Attagene cis-reporter transcription factor activity; actives raise or lower the signal. In a few lines: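 Multiplexed cis-reporter transcription in HepG2 cells after 24 h chemical treatment. Reporter mRNA measured by RT-PCR and capillary electrophoresis fluorescence; activity fitted bidirectionally against DMSO control.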

The nature of assay [5]: ATG_NF_kB_CIS: Attagene CIS-FACTORIAL HepG2 Assay for human Nuclear Factor Kappa B (NF-kB) (AID 2282991). Conditions: HepG2 Attagene cis-factorial NF-kB reporter mRNA; actives raise or lower the signal. In a few lines:
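Measures mRNA induction of an NF-kB-responsive cis-element reporter in HepG2 cells transfected with multiple reporter units, sampled 24 h post-dosing; quantified by fluorescence after RT-PCR and capillary electrophoresis, fitted for activation or inhibition against DMSO.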

The nature of assay [6]: ATG_NRF2_ARE_CIS: Attagene CIS-FACTORIAL HepG2 Assay for human Nuclear Factor Erythroid 2 Related Factor 2 (NFR2) response to Antioxidant Response Elements (ARE) (AID 2282992). To be noted: HepG2 Attagene ARE/NRF2 reporter, transcription factor activity; actives raise or lower the signal. A digest of the protocol:
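Readout: reporter mRNA quantified by RT-PCR plus FAM-labelled primer extension, HpaI digestion and capillary electrophoresis, 24 h after dosing transfected HepG2 cells. Gain or loss of signal is fitted bidirectionally against DMSO baseline.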

Assay [7] is described as follows: ATG_Oct_MLP_CIS: Attagene CIS-FACTORIAL HepG2 Assay for human Octamer-Binding Transcription Factor (Oct) (AID 2282993). To be noted: HepG2 Attagene cis-factorial Oct reporter, mRNA; actives raise or lower the signal. A digest of the protocol:
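HepG2, transient MRTU transfection, cis promoter elements; 24 h dosing; RT-PCR/CE fluorescence read-out of reporter mRNA; fit both directions vs DMSO.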

The target of assay [8] is Cellular tumor antigen p53 (Homo sapiens) (UniProt P04637). Description: ATG_p53_CIS: Attagene CIS-FACTORIAL HepG2 Assay for human p53 Transcription Factor (AID 2282994). Conditions: HepG2 p53 cis-element reporter, Attagene mRNA; actives raise or lower the signal. A digest of the protocol:
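Read-out: reporter mRNA by RT-PCR plus capillary electrophoresis with fluorescence detection. Human HepG2 liver cells carried transfected multi-reporter cis-element constructs, dosed 24 h. Gain or loss of signal fitted bidirectionally against DMSO control.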

Assay [9] addresses human Peroxisome Proliferator-activated Receptor alpha (PPARa), PPARA (gene 5465) (UniProt Q07869). Briefly: ATG_PPARa_TRANS: Attagene TRANS-FACTORIAL HepG2 Assay for human Peroxisome Proliferator-activated Receptor alpha (PPARa) (AID 2283001; active = hit-call score of the fitted dose curve at least 0.9, where 1 is the maximum;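 as to AC50: potency for gain of reporter signal over DMSO so agonist or activator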). In a few lines:
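Exposure: 24 h, transiently transfected HepG2 cells. Endpoint: GAL4-UAS reporter mRNA, RT-PCR with capillary electrophoresis fluorescence. Baseline: DMSO; increases fitted.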

In assay [10] the target is human Peroxisome Proliferator-activated Receptor delta (PPARd), PPARD (gene 5467) (UniProt Q03181). Briefly: ATG_PPARd_TRANS: Attagene TRANS-FACTORIAL HepG2 Assay for human Peroxisome Proliferator-activated Receptor delta (PPARd) (AID 2283002; active = hit-call score of the fitted dose curve at least 0.9, where 1 is the maximum). In a few lines: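 Multiplexed trans-activation format: HepG2 liver cells expressing exogenous NR-Gal4 chimeras and GAL4-UAS reporters were exposed for 24 h. Reporter mRNA was detected by RT-PCR with capillary electrophoresis fluorescence; activity fitted as gain of signal relative to DMSO.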

For assay [11], the target named is Peroxisome proliferator-activated receptor gamma (Homo sapiens) (UniProt P37231). Briefly: ATG_PPARg_TRANS: Attagene TRANS-FACTORIAL HepG2 Assay for human Peroxisome Proliferator-activated Receptor-gamma (PPARg) (AID 2283007; active = hit-call score of the fitted dose curve at least 0.9, where 1 is the maximum). A digest of the protocol: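 Gain-of-signal endpoint relative to DMSO, derived from reporter mRNA levels quantified by RT-PCR and capillary electrophoresis. Cells were HepG2 transiently expressing a chimeric NR-Gal4 construct with GAL4-UAS reporters, exposed to chemicals for 24 h.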

Assay [12] deals with Nuclear receptor subfamily 1 group I member 2 (Homo sapiens) (UniProt O75469). Description: ATG_PXR_TRANS: Attagene TRANS-FACTORIAL HepG2 Assay for human Pregnane X Receptor (PXR) (AID 2283008; active = hit-call score of the fitted dose curve at least 0.9, where 1 is the maximum). In a few lines:
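Trans-factorial format: exogenous NR-Gal4 fusion activity, not endogenous factor, in transfected human HepG2 liver cells. After 24 h dosing, RNA isolated, reverse-transcribed, amplified and resolved by capillary electrophoresis; induction scored versus DMSO.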

The nature of assay [13]: BSK_3C_TissueFactor: BioMAP Diversity Plus: 3C Assay for Tissue Factor Biomarker Activity (AID 2282997). To be noted: BioMAP 3C HUVEC, tissue factor biomarker readout; actives raise or lower the signal. In a few lines: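 After a 24 h chemical exposure of primary human umbilical vein endothelial cells, Tissue Factor levels were quantified by ELISA.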
The nature of assay [14]: BSK_3C_uPAR: BioMAP Diversity Plus: 3C Assay for Urokinase-type plasminogen activator receptor (uPAR) Biomarker Activity (AID 2282998). To be noted: BioMAP 3C HUVEC, uPAR biomarker ELISA; actives raise or lower the signal. In a few lines: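 A multiplexed primary-cell system built on human umbilical vein endothelium was used, with chemical present for 24 h before reading. Cell-surface uPAR was detected by ELISA; signal change in either direction counted against DMSO.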
Background: In an ELISA, binding on a coated surface is turned into a signal by an enzyme label.

A short description of assay [15]: BSK_3C_VCAM1: BioMAP Diversity Plus: 3C Assay for Vascular cell adhesion molecule 1 (VCAM1) Biomarker Activity (AID 2282999). Conditions: BioMAP 3C HUVEC, VCAM1 ELISA, cytokine-stimulated; actives raise or lower the signal. In a few lines: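 Vascular primary endothelium (human umbilical vein) was exposed to chemicals and assayed 24 h later. VCAM-1 levels came from ELISA, with DMSO serving as baseline for bidirectional fitting.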

The nature of assay [16]: BSK_4H_Eotaxin3: BioMAP Diversity Plus: 4H Assay for Eotaxin 3 Biomarker Activity (AID 2283000).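 As to outcome: CCL26 protein level quantified by ELISA in parallel with SRB cytotoxicity check.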 Conditions: primary human endothelial cells (HUVEC); actives raise or lower the signal. In a few lines: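 Chemicals were added to human umbilical vein endothelium cultures, and Eotaxin-3 was quantified by ELISA at 24 h. Values were derived by bidirectional fitting with DMSO serving as negative control and activity baseline.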

Read-out in assay [17]: Intercellular Adhesion Molecule 1 (ICAM1), ICAM1 (gene 3383)
Briefly: BSK_3C_ICAM1: BioMAP Diversity Plus: 3C Assay for Intercellular Adhesion Molecule 1 (ICAM1) Biomarker Activity (AID 2283003). Conditions: primary human endothelial cells (HUVEC); actives raise or lower the signal. In a few lines:
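ELISA read-out of ICAM-1; HUVEC (primary human), 3C system, 24 h post-dosing; bidirectional fit vs DMSO baseline.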

Assay [18] is described as follows: BSK_3C_Proliferation: Cell Proliferation Assessment in the BioMAP Diversity Plus: 3C Assay (AID 2283006).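 As to AC50: potency may reflect either rise or fall in cell number versus DMSO.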 Conditions: primary human endothelial cells (HUVEC). A digest of the protocol:
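HUVEC, sub-confluent; 48 h chemical exposure; 10% TCA fix, 0.1% SRB stain, A560 total protein. Gain or loss of signal fitted both directions vs DMSO control.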

Assay [19] deals with Retinoic acid receptor alpha (Homo sapiens) (UniProt P10276). Briefly: ATG_RARa_TRANS: Attagene TRANS-FACTORIAL HepG2 Assay for human Retinoic Acid Receptor alpha (RARa) (AID 2283005; active = hit-call score of the fitted dose curve at least 0.9, where 1 is the maximum). A digest of the protocol:
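HepG2 cells transiently transfected with multiple reporter units expressing chimeric RARα-GAL4 fusion, with GAL4-UAS-driven reporters. After 24 h compound exposure, reporter mRNA induction quantified by RT-PCR and capillary electrophoresis with fluorescent labeling; gain-of-signal fitted relative to DMSO control.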

The target in assay [20] is human Retinoic Acid Receptor beta (RARb), RARB (gene 5915) (UniProt P10826). Briefly: ATG_RARb_TRANS: Attagene TRANS-FACTORIAL HepG2 Assay for human Retinoic Acid Receptor beta (AID 2283004; active = hit-call score of the fitted dose curve at least 0.9, where 1 is the maximum). A digest of the protocol: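 Transient transfection of HepG2 with multiple reporter units → chemical dosing, 24 h → total RNA isolation → RT with oligo(dT) → reporter-specific PCR, 6-FAM primer extension, HpaI digest → capillary electrophoresis. Positive direction vs DMSO control.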

Values joined by “and” are separate entries in the source; they are usually repeats but may differ in a detail not shown here. Equal values may be shown once. Results filed as inconclusive are left out. Some structures have more than one record in an assay (separate samples or runs), and their calls can disagree. Active and inactive are the calls of the source. The calls were made as follows, unless noted: active = hit-call score of the fitted dose curve at least 0.9, where 1 is the maximum; inactive = score below 0.9.

For orientation: AC50 means the concentration at which the activity in the assay is half-maximal.

Chain of Nuclear receptor subfamily 1 group I member 2 (Homo sapiens) (O75469 whole entry, looked up, the tested form may be a part): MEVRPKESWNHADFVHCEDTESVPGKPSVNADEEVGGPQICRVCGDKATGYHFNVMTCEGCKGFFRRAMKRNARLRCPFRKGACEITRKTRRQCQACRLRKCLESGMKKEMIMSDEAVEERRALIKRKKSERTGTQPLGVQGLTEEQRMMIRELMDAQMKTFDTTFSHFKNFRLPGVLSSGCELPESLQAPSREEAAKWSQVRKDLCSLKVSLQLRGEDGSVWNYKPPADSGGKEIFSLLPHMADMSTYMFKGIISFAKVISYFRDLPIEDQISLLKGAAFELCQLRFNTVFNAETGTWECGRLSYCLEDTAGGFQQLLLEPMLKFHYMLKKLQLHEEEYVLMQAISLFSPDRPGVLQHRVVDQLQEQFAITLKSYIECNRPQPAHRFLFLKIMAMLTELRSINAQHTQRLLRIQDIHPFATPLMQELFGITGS
Chain of human Retinoic Acid Receptor beta (RARb), RARB (gene 5915) (P10826 whole entry, looked up): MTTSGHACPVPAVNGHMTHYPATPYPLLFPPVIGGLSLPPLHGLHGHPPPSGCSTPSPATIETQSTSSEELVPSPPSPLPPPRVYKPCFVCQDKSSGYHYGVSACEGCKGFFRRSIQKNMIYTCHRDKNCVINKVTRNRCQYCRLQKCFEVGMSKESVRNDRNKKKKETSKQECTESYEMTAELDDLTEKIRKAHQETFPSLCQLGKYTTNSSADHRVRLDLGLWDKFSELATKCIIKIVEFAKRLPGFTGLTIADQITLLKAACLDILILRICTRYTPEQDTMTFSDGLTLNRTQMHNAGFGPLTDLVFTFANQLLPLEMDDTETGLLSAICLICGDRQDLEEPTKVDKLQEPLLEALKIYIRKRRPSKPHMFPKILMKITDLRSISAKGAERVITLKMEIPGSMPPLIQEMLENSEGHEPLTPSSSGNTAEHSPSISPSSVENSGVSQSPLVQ
Chain of human Peroxisome Proliferator-activated Receptor delta (PPARd), PPARD (gene 5467) (Q03181 whole entry, looked up, the tested form may be a part): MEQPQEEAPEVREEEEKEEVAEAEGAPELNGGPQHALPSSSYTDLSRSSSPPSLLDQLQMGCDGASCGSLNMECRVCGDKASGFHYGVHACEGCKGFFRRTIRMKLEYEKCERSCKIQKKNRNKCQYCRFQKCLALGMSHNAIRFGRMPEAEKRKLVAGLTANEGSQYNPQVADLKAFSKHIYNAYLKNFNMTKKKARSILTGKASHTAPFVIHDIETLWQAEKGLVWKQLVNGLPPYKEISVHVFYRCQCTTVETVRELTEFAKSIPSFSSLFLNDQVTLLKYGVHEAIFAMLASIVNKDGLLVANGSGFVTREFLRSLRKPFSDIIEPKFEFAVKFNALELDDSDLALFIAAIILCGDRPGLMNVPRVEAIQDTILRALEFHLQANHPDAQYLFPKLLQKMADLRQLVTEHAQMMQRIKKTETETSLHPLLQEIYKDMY
Chain of Peroxisome proliferator-activated receptor gamma (Homo sapiens) (P37231 whole entry, looked up, the tested form may be a part): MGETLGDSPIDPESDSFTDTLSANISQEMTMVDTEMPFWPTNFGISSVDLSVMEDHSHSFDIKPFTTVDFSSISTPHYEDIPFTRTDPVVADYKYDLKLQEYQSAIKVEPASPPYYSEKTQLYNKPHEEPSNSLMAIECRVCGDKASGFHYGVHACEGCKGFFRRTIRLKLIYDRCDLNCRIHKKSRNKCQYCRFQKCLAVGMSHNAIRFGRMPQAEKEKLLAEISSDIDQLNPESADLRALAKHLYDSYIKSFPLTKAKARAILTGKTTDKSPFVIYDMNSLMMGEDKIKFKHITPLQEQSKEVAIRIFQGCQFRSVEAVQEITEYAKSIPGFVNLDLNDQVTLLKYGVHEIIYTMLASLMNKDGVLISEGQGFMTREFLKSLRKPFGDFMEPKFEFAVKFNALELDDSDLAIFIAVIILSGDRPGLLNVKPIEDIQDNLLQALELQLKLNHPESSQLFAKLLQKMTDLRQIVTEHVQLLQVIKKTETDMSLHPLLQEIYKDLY
Chain of Cellular tumor antigen p53 (Homo sapiens) (P04637 whole entry, looked up): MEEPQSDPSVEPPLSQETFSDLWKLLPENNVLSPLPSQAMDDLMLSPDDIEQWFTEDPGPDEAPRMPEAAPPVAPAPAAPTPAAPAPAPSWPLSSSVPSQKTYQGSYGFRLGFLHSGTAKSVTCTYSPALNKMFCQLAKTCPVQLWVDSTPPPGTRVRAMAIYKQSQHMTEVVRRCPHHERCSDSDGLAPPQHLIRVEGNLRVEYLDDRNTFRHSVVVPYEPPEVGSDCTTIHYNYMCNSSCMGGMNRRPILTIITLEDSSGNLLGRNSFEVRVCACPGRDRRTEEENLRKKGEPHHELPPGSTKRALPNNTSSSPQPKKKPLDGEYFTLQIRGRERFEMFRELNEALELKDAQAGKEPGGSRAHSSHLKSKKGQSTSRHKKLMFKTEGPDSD
Chain of Nuclear respiratory factor 1 (Homo sapiens) (Q16656 whole entry, looked up, the tested form may be a part): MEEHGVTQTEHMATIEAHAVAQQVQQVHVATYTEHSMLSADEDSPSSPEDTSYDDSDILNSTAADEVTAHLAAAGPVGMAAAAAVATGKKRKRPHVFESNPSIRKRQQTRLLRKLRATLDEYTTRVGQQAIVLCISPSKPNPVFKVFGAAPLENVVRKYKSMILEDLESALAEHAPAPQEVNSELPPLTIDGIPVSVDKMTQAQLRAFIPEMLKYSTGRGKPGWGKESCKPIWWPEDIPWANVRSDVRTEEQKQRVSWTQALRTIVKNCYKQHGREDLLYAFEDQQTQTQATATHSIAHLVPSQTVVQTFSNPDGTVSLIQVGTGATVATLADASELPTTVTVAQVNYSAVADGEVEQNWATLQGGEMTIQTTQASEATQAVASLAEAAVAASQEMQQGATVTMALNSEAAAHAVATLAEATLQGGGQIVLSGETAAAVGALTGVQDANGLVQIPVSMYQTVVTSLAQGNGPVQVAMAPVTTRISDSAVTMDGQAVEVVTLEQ
Chain of human Peroxisome Proliferator-activated Receptor alpha (PPARa), PPARA (gene 5465) (Q07869 whole entry, looked up, the tested form may be a part): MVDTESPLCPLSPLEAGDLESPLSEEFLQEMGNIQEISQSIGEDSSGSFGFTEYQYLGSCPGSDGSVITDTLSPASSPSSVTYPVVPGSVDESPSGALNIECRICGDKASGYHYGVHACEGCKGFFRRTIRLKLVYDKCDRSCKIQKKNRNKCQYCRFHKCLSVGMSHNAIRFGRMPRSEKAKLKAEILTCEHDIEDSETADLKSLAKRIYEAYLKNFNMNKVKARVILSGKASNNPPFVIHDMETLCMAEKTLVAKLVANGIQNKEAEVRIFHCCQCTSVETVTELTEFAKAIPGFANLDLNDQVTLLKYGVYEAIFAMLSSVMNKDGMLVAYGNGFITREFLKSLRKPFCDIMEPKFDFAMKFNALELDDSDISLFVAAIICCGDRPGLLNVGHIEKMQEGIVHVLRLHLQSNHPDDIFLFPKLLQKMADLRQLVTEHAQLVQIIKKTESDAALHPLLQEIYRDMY
Chain of Myc proto-oncogene protein (Homo sapiens) (P01106 whole entry, looked up): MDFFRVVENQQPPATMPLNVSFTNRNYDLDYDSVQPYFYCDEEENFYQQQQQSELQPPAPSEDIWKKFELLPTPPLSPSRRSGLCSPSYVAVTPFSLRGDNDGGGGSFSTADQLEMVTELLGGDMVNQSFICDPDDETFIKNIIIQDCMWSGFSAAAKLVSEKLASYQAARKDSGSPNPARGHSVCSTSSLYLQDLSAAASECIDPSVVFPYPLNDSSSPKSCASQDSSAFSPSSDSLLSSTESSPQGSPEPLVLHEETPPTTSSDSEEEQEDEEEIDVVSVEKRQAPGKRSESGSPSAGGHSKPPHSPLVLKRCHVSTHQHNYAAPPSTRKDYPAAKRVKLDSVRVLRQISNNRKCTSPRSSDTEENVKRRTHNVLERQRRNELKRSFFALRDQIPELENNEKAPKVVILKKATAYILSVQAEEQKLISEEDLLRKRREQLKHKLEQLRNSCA
Chain of Transcriptional activator Myb (Homo sapiens) (P10242 whole entry, looked up): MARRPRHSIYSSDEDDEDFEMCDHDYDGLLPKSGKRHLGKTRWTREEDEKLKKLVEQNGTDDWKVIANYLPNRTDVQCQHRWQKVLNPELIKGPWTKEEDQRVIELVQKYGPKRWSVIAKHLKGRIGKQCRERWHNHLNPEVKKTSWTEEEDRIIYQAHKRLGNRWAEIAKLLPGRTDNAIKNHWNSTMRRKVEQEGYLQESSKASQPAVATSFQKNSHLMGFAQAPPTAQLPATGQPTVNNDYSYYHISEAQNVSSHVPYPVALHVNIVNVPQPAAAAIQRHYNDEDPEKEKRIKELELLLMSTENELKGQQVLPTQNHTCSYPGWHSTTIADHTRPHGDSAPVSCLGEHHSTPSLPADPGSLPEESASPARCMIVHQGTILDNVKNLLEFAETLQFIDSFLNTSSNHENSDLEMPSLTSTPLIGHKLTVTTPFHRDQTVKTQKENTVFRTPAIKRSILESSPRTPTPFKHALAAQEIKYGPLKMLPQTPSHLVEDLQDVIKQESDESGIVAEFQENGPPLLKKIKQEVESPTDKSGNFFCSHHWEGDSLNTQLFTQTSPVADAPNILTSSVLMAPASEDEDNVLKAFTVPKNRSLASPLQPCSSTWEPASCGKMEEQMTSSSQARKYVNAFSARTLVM
Chain of Retinoic acid receptor alpha (Homo sapiens) (P10276 whole entry, looked up, the tested form may be a part): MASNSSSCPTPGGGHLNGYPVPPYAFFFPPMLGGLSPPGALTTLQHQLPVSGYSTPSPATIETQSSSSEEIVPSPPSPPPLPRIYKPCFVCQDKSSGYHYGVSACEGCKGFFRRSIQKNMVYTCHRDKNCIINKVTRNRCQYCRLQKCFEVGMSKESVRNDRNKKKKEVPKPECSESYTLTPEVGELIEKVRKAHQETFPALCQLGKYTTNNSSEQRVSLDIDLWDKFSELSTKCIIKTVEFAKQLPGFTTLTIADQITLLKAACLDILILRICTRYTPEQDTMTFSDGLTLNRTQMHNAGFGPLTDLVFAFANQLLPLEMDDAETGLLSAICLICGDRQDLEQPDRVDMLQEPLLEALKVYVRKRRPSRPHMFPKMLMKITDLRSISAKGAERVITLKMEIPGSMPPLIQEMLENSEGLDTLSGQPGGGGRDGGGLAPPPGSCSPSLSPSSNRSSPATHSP

For the compound `N#C/C=C/c1ccccc1`, the compound was called inactive in assay [1], in assay [2], in [3], in assay [4], in [5] and in [6]. In addition, the result in [7], in assay [8], in [9], in assay [10] and in assay [12] was inactive. Also, in assay [11], the AC50 is 10.1 µM (active).
Regarding `ClC(Cl)=C(c1ccc(Cl)cc1)c1ccccc1Cl`, the outcome in assay [1], in assay [2], in [4], in assay [5], in assay [8] and in [9] was inactive. In addition, the result in [10] and in assay [11] was inactive. Moreover, the AC50 is 181 µM (active) in [3]; 35.3 µM (active) in assay [6]; 100 µM (active) in assay [7]; 20 µM (active) in [13]; 10.5 µM (active) in assay [14]; 10.7 µM (active) in assay [15]. Further, the AC50 is 6 µM (active) in [16], 28.7 µM (active) in [17] and 11.7 µM (active) in assay [18].
Consider `O=c1[nH]c2ccccc2c(=O)o1`, for which the result in assay [1], in assay [2], in [3], in [4], in [5] and in [6] was inactive. Also, the compound was classed as inactive in [7], in assay [8], in assay [9], in assay [10], in [19] and in assay [11].
On to `COC(=O)C(F)(F)C(F)(F)OC(F)(C(F)(F)F)C(F)(F)OC(F)=C(F)F` (configuration not stated), for which the call in assay [1], in assay [2], in [3], in [4], in [5] and in assay [7] was inactive. The call in assay [8], in [13], in assay [14], in assay [15], in assay [16] and in assay [10] was inactive. Besides, the outcome in assay [17], in [20] and in assay [18] was inactive. The half-maximal activity concentration (AC50) in assay [6] is 4.38 µM (active) and 10.3 µM (active) and 5.16 µM (active); in [8], 12.7 µM (active); in assay [9], 8.47 µM (active) and 26 µM (active) and 10.1 µM (active); in assay [10], 15.4 µM (active); in assay [11], 124 nM (active) and 241 nM (active) and 127 nM (active).
Consider `Cc1ccc(N)cc1N`, for which the compound was called inactive in assay [1], in assay [2], in [3], in [4], in assay [5] and in assay [6]. Further, the compound was called inactive in [7], in assay [8], in assay [13], in [14], in [15] and in assay [16]. For the same compound, the result in assay [9], in assay [17] and in [18] was inactive.
As for `CNC(=O)Oc1ccc(N(C)C)c(C)c1`, the call in assay [1], in [2], in assay [3], in assay [4], in assay [5] and in assay [6] was inactive. Besides, the outcome in assay [7], in assay [8], in assay [10], in assay [11] and in [12] was inactive.
On to `OCC(F)(F)OC(F)(F)C(F)(F)OC(F)(F)C(F)(F)OC(F)(F)F`, for which the call in assay [1], in assay [2], in assay [3], in assay [4], in assay [5] and in assay [6] was inactive. In addition, the outcome in assay [7], in assay [9], in assay [10], in assay [20], in assay [19] and in assay [11] was inactive. The AC50 in [13] is 30 µM (active) and 47.3 µM (active); in assay [14], 43.9 µM (active) and 46.4 µM (active); in assay [15], 36.1 µM (active) and 50.3 µM (active); in [16], 22.3 µM (active) and 42.2 µM (active); in assay [17] it was 30 µM (active); in [18], 15.5 µM (active) and 26.1 µM (active).
Regarding `CC(=O)c1ccc(-c2ccccc2)cc1`, the compound was called inactive in assay [1], in [2], in assay [3], in assay [4], in [5] and in [6]. In addition, the result in [7], in assay [8], in assay [9], in assay [10] and in [11] was inactive. For the same compound, the concentration at half-maximal activity (AC50) in assay [12] is 24.7 µM (active).
